# Inconclusive results are not listed. A number with no mark means an inactive call. Calls of active or inactive are those of the source. Calls follow the shape of the dose curve; as a rule, active = well fitted cell-killing curve with a large enough effect; inconclusive = small, poorly fitted or top-dose-only effect; inactive = flat fitted curve, though single readings scatter.
# Assay: Cellular viability qHTS for adrenocortical cancer (ACC) cell line SW-13 (AID 1963989); also: nearly all actives have a fitted effect of over 65% in size;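 as to activity (max response): cells grown in serum-free medium with ITS supplement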
# Details: SW-13 ACC cells viability, CellTiter-Glo, 48 h; activity (max response): active compounds read low
# Description: PI: Naris Nilubol, MD Surgical Oncology Program, National Cancer Institute (NCI) National Institute of Health (NIH), Bethesda, Maryland Adrenocortical cancer (ACC) is a rare malignancy with poor survival outcomes and few treatment options. Currently, mitotane is the only FDA-approved therapy for ACC. Although adjuvant radiation therapy is rarely utilized, it has the potential to improve survival in select cases. Through a quantitative high-throughput drug screen (qHTS), we identified auranofin (AF), a thioredoxin reductase (TXNRD) inhibitor, as a promising candidate drug. This study aims to evaluate whether AF can enhance the efficacy of radiation therapy in the treatment of ACC. Two human ACC cell lines, SW-13 and NCI-H295R, were screened using the National Center for Advancing Translational Sciences (NCATS) Pharmaceutical Collection (NPC) and the Mechanism Interrogation PlatE (MIPE) library (~4,991 compounds). CellTiter-Glo (Cat # G7570, Promega, Madison, WI) was utilized to measure cell viability. Described herein are the results of the corresponding viability assay.
# PROTOCOL TABLE (as described by Inglese J, Shamu CE and Guy RK. 2007) SEQUENCE No. (e.g., 1, 2, 3, etc.); […] (e.g., Cells, Incubation, Reagent, etc.); VALUE; DESCRIPTION. 1; Cells; 5 uL; white, solid-bottom, 1536-well tissue-culture treated plates. 2; Time; overnight culture at 37C with 5% CO2. 3; Compounds and control; 23 nL; Kalypsis pin tool (Wako USA) equipped with a 1536-well pin head to transfer to the assay plates. 4; Time; 48 hours; 37C with 5% CO2. 5; Reagent; 4 uL; CellTiter-Glo luminescent substrate mix. 6; Time; 20 min at room temperature. 7; Detection; Luminescence; ViewLux plate reader NOTES (numbers refer to Sequence numbers above) 1. SW13 cells were harvested from a T175 flask and resuspended in ITS-supplemented DMEM serum-free medium at a concentration of 300 000 cells/mL. Then 5 uL of resuspended cells were dispensed into each well of white, solid-bottom, 1536-well tissue-culture-treated plates using a multidrop combi dispenser. The plates were covered with stainless steel gasket lids. 2-3. The plates were cultured overnight at 37C with 5% CO2. Twenty-three nL of compounds (eight selected concentrations from the NPC / MIPE) or positive control (10 mM stock of bortezomib) in DMSO was transferred to each well of the assay plate using a pin tool (Kalypsys, San Diego, CA, USA). The final concentration of the compounds in the 5 uL assay volume ranged from 0.5 nM to 46 uM. 4-6. After 48 hours of incubation at 37C and 5% CO2, 4 uL of CellTilter-Glo luminescent substrate mix (Promega, Madison, WI, USA) was added to each well. Then the plates were incubated for 20 minutes at room temperature. 7. After incubation, luminescence was measured using a ViewLux plate reader (PerkinElmer, Waltham, MA, USA) with a clear filter was used to measure the number of metabolically competent cells. To determine compound activity in the qHTS assay, the titration-response data for each sample was plotted and modeled by a four-parameter logistic fit yielding IC50 and efficacy (maximal response) values. […] REFERENCES: Inglese J, Shamu CE and Guy RK, Reporting data from high throughput screening of small molecule libraries, Nature Chemical Biology, 2007, 3(8): 438-441. doi.org/10.1038/nchembio0807-438.
# % is scaled to controls: 0 for no effect and ±100 for the full control effect.
SMILES,Potency,activity (max response)
COc1ccc([C@@H]2Sc3ccccc3NC(=O)[C@@H]2O)cc1,7.31 µM (active),–
C=CC[N+]1([C@H]2C[C@H]3[C@@H]4CC[C@H]5C[C@H](O)[C@@H](N6CCOCC6)C[C@]5(C)[C@H]4CC[C@]3(C)[C@H]2OC(C)=O)CCCC1,–,-12.6%
CCc1cc(Nc2nccc(-c3c(-c4ccc(OC)c(C(=O)Nc5c(F)cccc5F)c4)nc4ccccn34)n2)c(OC)cc1N1CCC(N2CCN(S(C)(=O)=O)CC2)CC1,–,-11.3%
COc1ccc2c(c1)C(=O)N(CCc1ccc(S(=O)(=O)NC(=O)NC3CCCCC3)cc1)C(=O)C2(C)C,–,-10.4%
O=C(Cc1ccccc1)Nc1nnc(CCSCCc2nnc(NC(=O)Cc3ccccc3)s2)s1,–,11.1%
CC(=C(CCOC(=O)C(C)C)SSC(CCOC(=O)C(C)C)=C(C)N(C=O)Cc1cnc(C)nc1N)N(C=O)Cc1cnc(C)nc1N,–,9%
C[C@H]1CN(C2COC2)CCN1c1ccc(Nc2cc(-c3ccnc(N4CCn5c(cc6c5CC(C)(C)C6)C4=O)c3CO)cn(C)c2=O)nc1,–,10.6%
CCn1c(=O)c2c(nc(/C=C/c3ccc(OC)c(OC)c3)n2C)n(CC)c1=O,–,-21.5%
N[C@H](C(=O)O)[C@@H](O)c1ccc(O)c(O)c1,–,16%
CCC(=O)Oc1ccc2c(c1)CC[C@@H]1[C@@H]2CC[C@@]2(C)[C@H]1C[C@@H](OC(=O)CC)[C@@H]2OC(=O)CC,–,0.953%
COc1ccc2cc(CCC(C)=O)ccc2c1,–,2.06%
C[C@H](N)C(=O)N[C@@H](C)C(=O)NC1[C@H]2CN(c3nc4c(cc3F)c(=O)c(C(=O)O)cn4-c3ccc(F)cc3F)C[C@@H]12 (some centres undefined),–,-13.3%
CCCCN(CCCC)C(C(N)=O)c1ccc(OC)cc1 (centres undefined),–,14.1%
Nc1n[n+]([O-])c2ccccc2[n+]1[O-],–,-11.6%
CC(C)NC[C@@H](O)COc1cccc2ccccc12,–,-19.3%
Cn1cc(C(=O)[C@@H]2CCc3nc[nH]c3C2)c2ccccc21,–,-8.02%
C=C[C@@H]1CN2CCC1C[C@H]2[C@H](O)c1ccnc2ccc(OC)cc12 (some centres undefined),–,5.73%
COc1ccc(-n2c(SCCCN3C(=O)c4cccc5cccc(c45)C3=O)nnc2-c2ccncc2)cc1,–,-14.9%
CN(C(=O)CCCOc1ccc2[nH]c(=O)ccc2c1)C1CCCCC1,–,-3.83%
O=C(O)c1c(O)c(-c2ccccc2)nc2ccccc12,–,3.37%
C/C=C(/C(=C/C)c1ccc(OC(C)=O)cc1)c1ccc(OC(C)=O)cc1,18.4 µM (active),–
O=C(CCBr)N1CCN(C(=O)CCBr)CC1,–,-6.49%
O=C(CCCN1CCN(c2ccccn2)CC1)c1ccc(F)cc1,–,-12.5%
Cc1c(Cl)cccc1S(=O)(=O)Nc1nc(CCN2CCOCC2=O)cs1,–,12.4%

# — PubChem BioAssay (NCATS)
